The full list was thinned out, with hits kept by preference.
LmPK inh – LmPK (Leishmania mexicana) enzyme inhibition; 290,000 tested, 0.37% active; Q27686; purified LmPK, Kinase-Glo ATP luminescence, 1 h; Potency, µM (top dose mostly 57.5 µM), for inactives: at the highest dose activity change, negative = inhibition, usual class: inhibitors; note: potency is the fitted concentration of half-maximal effect; % is set by controls: 0 for no effect and ±100 for the full control effect
Target sequence (Q27686 whole entry, looked up): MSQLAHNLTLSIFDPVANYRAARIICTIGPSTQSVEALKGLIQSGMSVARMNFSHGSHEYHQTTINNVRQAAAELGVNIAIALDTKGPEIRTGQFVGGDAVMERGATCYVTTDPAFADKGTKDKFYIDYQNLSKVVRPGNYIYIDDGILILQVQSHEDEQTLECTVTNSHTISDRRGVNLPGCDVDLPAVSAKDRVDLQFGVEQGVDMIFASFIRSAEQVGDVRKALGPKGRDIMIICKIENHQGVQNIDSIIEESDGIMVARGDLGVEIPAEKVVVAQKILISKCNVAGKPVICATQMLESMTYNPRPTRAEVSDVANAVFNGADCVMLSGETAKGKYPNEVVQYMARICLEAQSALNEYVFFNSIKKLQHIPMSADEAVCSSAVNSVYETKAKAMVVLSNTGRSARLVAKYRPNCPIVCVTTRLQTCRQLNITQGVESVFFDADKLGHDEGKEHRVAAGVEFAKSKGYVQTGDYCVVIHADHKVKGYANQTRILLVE
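In 50 mM imidazole pH 7.2 with 7 mM MgCl2, LmPK (0.1 nM) turned over PEP (0.5 mM) and ADP (0.1 mM) for 1 h at room temperature. Luciferase read-out of ATP.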
Shiga toxin inh – Shiga toxin inhibition. AID 2315. Vero cells, Shiga toxin protein synthesis inhibition reporter. 290,000 tested, 9.2% active. inhibition, % at 38.7 µM; in the data active = inhibition mostly above about 28%, no sharp cut-off; inactive = mostly below about 43%; note: 0% is about no effect
RE007 growth inh – less growth of the S. pombe RE007 Vpr strain | S. pombe RE007 Vpr strain, BacTiter-Glo ATP luminescence, 24 h | Potency, µM (top dose mostly 92.2 µM), for the others: at the top dose activity change, negative = less growth, usual class: inhibitors | AID 651644 | 360,000 tested, 0.21% active; active = well fitted falling curve with a large enough effect; inconclusive = small, poorly fitted or top-dose-only effect; inactive = no such curve, though single readings can be large or run the other way; note: potency is the fitted concentration of half-maximal effect; % is set by controls: 0 for no effect and ±100 for the full control effect; nearly all actives have a fitted effect of over 50% in size
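Fission yeast RE007 carrying one integrated HIV-1 vpr copy, seeded at OD 0.01 in PMG+AL medium with 23 nL pinned compound. Grown 24 h at 30 degrees; viability read by BacTiter-Glo luminescence after 5 min.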
CHX counter – affects cycloheximide protein synthesis inhibition readout, counter-screen | max response, % | AID 2314 | cell reporter, cycloheximide protein synthesis inhibition counterscreen | 300,000 tested, 12% active; in the data active = max response mostly above about 13%, no sharp cut-off; inactive = mostly below about 14%; note: read at 38.3 µM for the half of the compounds with a filed dose; 0% is about no effect
TbPYK inhibitor – inhibitors of Trypanosoma brucei pyruvate kinase | Q57TT1 | TbPYK enzyme, Kinase-Glo Plus ATP luminescence, 45 min | Potency, µM (titrated, usually from 76.8 µM), inactives show at the top dose activity, negative = inhibition, actives largely listed as inhibitors | 410,000 tested, 0.12% active; note: potency is the fitted concentration of half-maximal effect; % is set by controls: 0 for no effect and ±100 for the full control effect; nearly all actives have a fitted effect of over 50% in size
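ADP (130 uM final) triggers the TbPYK reaction after compound addition; incubation is 45 min at room temperature. Kinase-Glo Plus is then added and luminescence imaged. Normalized data are fitted to concentration-effect curves.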
Giardia FBPA inh – Giardia lamblia aldolase inhibition | A8B2U2 | purified Giardia FBPA | Potency, µM (doses to about 59.6 µM), without a hit: at the highest dose activity, negative = inhibition, actives largely listed as inhibitors | 290,000 tested, 0.71% active; note: potency is the fitted concentration of half-maximal effect; % is set by controls: 0 for no effect and ±100 for the full control effect; nearly all actives have a fitted effect of over 55% in size
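40 nM FBPA preincubated 10 min at RT with compound (up to 57.5 uM final), then substrate plus GAPDH/TPI/NAD/arsenate coupling and diaphorase/resazurin added. Fluorescence read after 20 min at RT, 525/598 nm.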
An asterisk follows results filed as active; ? = inconclusive; / = no result shown; + = active, no number; [ ] = dose if it differs, or a comment. Unless noted, calls come from the whole dose curve; as a rule, active = well fitted curve in the direction sought with a large enough effect; inconclusive = small, poorly fitted or top-dose-only effect, or another doubt; inactive = no such curve, though single readings can be large; an effect the other way counts as inactive or inconclusive.

SMILES	LmPK inh	Shiga toxin inh	RE007 growth inh	CHX counter	TbPYK inhibitor	Giardia FBPA inh
C/C=C/OC(=O)NC(c1ccccc1)[C@]1(C(C)=O)CCCC1=O (stereo partly specified)	/	/	/	/	/	-11%[12.9 µM]
CCn1c(COc2ccccc2C(N)=O)nc2ccccc21	-5%	4	6%	-3	-2%	7%
CCOC(=O)[C@]12CCCC=C1N(Cc1ccccc1)C(=O)[C@H](CC(=O)NCC1CCCCC1)C2	/	/	-17%	/	/	/
Cc1ccc(CSCC(=O)NCCc2ccccc2)cc1	1%	85	-6%	18*	-5%	3%
CC(C)CNc1oc(-c2ccc(F)cc2)nc1C#N	5%	40*	4%	16*	-3%	0%
COc1ccccc1C(=O)Nc1nc2nc(C)c(Cc3ccccc3)c(=O)n2[nH]1	/	/	/	/	-14%	/
Cc1nc2c(cc(Oc3ccc(S(=O)(=O)N4CCOCC4)cn3)c3ccsc32)s1	-11%	113*	-14%	72*	-8%	?
Cc1ccc(C)c(NC(=S)c2ccc3ccccc3n2)c1	-3%	75*	5%	44*	18%	10%
COC(=O)c1ccnc(SCC(=O)c2ccccc2)c1	-30%	79*	1%	43*	-11%	10%
O=C(c1ccco1)N1CCC2(CC1)CCN(c1ccncc1)CC2	/	/	/	/	-3%	1%
O=C(O)c1cccc(NC(=S)N/N=C/c2cccc(O)c2)c1	-7%	21	-8%	14	-6%	20%
Oc1ccc(O)c(/C(=N/Nc2ccccc2)c2ccccc2)c1	-5%	17	/	27*	/	-11%
Cc1ccc2cc(CCNC(=O)c3ccco3)c(=O)[nH]c2c1C	-1%	+	14%	61*	1%	8%
COc1cccc(NC(=O)C(=O)NCCCn2ccnc2)c1	-8%	57	6%	34*	-2%	-1%
Cc1ccc(-n2ncc3c(NCCCN(C)C)ncnc32)cc1Cl	/	/	/	/	-2%	/
NNc1nc(-c2ccccc2Cl)nc2ccccc12	13%	/	-12%	9	2%	-26%
O=C(/C=C/c1ccc(-c2ccccc2)cc1)NCc1cccnc1	1%	/	11%	28*	-4%	-1%
O=C(Nc1nc(-c2ccccn2)cs1)c1cc2ccccc2o1	-7%	58*	?	42*	-7%	?
Cc1cccc(C)c1NC(=O)CSc1nnc(C2CCCCC2)o1	-10%	-10	4%	-1	-4%	-3%
CC(NC(=O)c1ccccc1)C(=O)NNC(=O)c1ccccc1Cl (stereo unspecified)	/	/	3%	/	0%	/
CCc1ccccc1NC(=O)c1cnn(-c2ccccc2)c1C	-7%	36*	25%	16*	-3%	0%
S=c1[nH]nc(-c2cc(-c3ccccc3)n[nH]2)n1/N=C/c1ccccc1	-3%	-4	10%	1	?	10%
CCOc1ccccc1NC(=O)COC(=O)c1c(CC)noc1C	/	/	13%	/	-5%	/
CCN(CC)c1ccc(/C=C(\C#N)C(=O)c2ccc(Br)cc2)cc1	-3%	-3	?	20*	0%	0%
COc1ccc2[nH]c3c(NCCCOC(C)C)ncnc3c2c1	?	59	-8%	44*	?	12%
SMILES	LmPK inh	Shiga toxin inh	RE007 growth inh	CHX counter	TbPYK inhibitor	Giardia FBPA inh
COc1ccc(N(CN2C(=O)c3ccccc3C2=O)C(=O)COc2ccc(Cl)cc2Cl)cc1	3%	-2	-6%	0	4%	2%
CCCCOc1ccc(CN2CCN(CCO)CC2)cc1	0%	24	-5%	29*	-5%	-10%
CC(C)(C)NC(=O)COC(=O)c1ccccc1Nc1ccc(SC(F)F)cc1	-9%	67*	4%	55*	7%	2%
Cc1ccc(C(=O)CSc2nnnn2-c2ccccc2)o1	-3%	49*	2%	25	0%	-5%
O=C(Nc1cccc(-c2nc3ccccc3[nH]2)c1)c1c(F)cccc1F	/	/	/	/	0%	/
COc1ccccc1OCc1cc(C(=O)N2CCN(C)C(c3ccccc3)C2)no1 (stereo unspecified)	0%	81*	0%	59*	-4%	/
Cc1ccc(N2C(=O)c3ccccc3C2Nc2ccccc2F)nc1 (stereo unspecified)	6%	55*	-14%	32*	1%	-15%
COc1cc2c(cc1OC)-c1nnc(C)n1C(C)(C)C2	10%	-17	-4%	-5	0%	-2%
Cc1nc2ccc(-c3ccccc3)cc2o1	-6%	63	-18%	53*	-6%	-1%
O=C(COc1ccc(F)cc1Br)N1CCc2ccccc21	1%	47*	-9%	42*	-1%	-6%
Cc1ccc2[nH]c3c(N4CCCCCC4)ncnc3c2c1	6%	65*	/	18*	/	-5%
CCOC(=O)c1cnc2c(-c3ccc(Cl)cc3)cnn2c1C	-3%	32	-11%	14*	-4%	3%
COc1cccc(NC(=O)c2cccn(Cc3ccccc3C)c2=O)c1	/	/	/	/	-1%	/
Nc1ccc(O)cc1C(=O)OCC(=O)c1ccc(C2CCCCC2)cc1	0%	145*	4%	61*	-16%	-15%
CCn1c(SCC(=O)Nc2ccccc2OC)nc2ccccc2c1=O	0%	-19	-4%	3	6%	6%
Cc1ccc(-c2csc(NC(=O)c3ccc([N+](=O)[O-])o3)n2)cc1	-5%	19	-14%	12	1%	-9%
O=c1c2sc3ccccc3c2n(Cc2ccccc2F)c(=O)n1Cc1ccccc1	/	/	/	/	-4%	/
O=C(Cc1ccc(S(=O)(=O)N2CCCC2)s1)Nc1nc2c(s1)CCCC2	8%	46*	-10%	28*	-4%	-15%
COc1ccc(C(=O)Nc2ccccn2)cc1	1%	9	10%	-4	-1%	7%
Cn1c(=O)n(-c2ccc(F)c(Cl)c2)c(=O)c2sc3ccccc3c21	/	/	/	/	6%	/
O=C(CN1C(=O)C2(SCC(=O)N2c2cccc(Cl)c2)c2ccccc21)NCCc1ccccc1 (stereo unspecified)	/	/	/	/	3%	/
Cc1ccc(SCCC(=O)NCC2CCCO2)cc1 (stereo unspecified)	-4%	23	16%	13*	-2%	0%
Cc1cccc(CNc2ccnc(-c3ccccc3C(F)(F)F)n2)c1	/	/	/	/	/	-9%
CCc1cc(-c2n[nH]c(=S)n2-c2cccc(C)c2)cs1	4.5µM*	-23	5%	12	11µM*	9%
CCC(=O)N[C@H]1C=C[C@H](CC(=O)OC)O[C@@H]1CO	/	/	1%	/	/	/

Bioassay records as filed in PubChem.
